This passage reports activity change, negative = inhibition and Potency results from PubChem BioAssay AID1745847 (National Center for Advancing Translational Sciences (NCATS), 2022).

SMILES strings stand for the structures. Among all 2,100 compounds or so, about 670 (32%) were called active. About 50% were inconclusive and are not listed. Calls follow the shape of the dose curve; as a rule, active = well fitted inhibition curve with a large enough effect; inconclusive = small, poorly fitted or top-dose-only effect; inactive = no such curve, though single readings can be large or run the other way. The list shows a part of the results.
% is scaled to controls: 0 for no effect and ±100 for the full control effect; potency is read from the fitted curve at half-maximal effect.

The experiment is described as follows: CMV-Luciferase Counterscreen for Inhibitors of ATXN expression. Also: nearly all actives have a fitted effect of over 55% in size. Conditions: HEK-293 CMV-luciferase reporter, luminescence, 24 h; series mostly up to 57.5 µM.
`Nc1nc(NCCCN2CCOCC2)nc(Nc2cccc(Cl)c2)c1[N+](=O)[O-]`: the activity change, negative = inhibition was -21.5% [at 11.4 µM] (inactive). In the case of `Cc1ccc(OCC(O)Cn2c(=N)n(CCN3CCCCC3)c3ccccc32)cc1` (stereo not given), the Potency entry is “inactive”.

As to `COc1ccc(F)cc1-c1cc(NC=O)c2ncc(-c3cccc(C(=O)N(C)C)c3)n2c1`, the activity change, negative = inhibition was -8.79% [at 11.4 µM] (inactive).

Regarding `COc1ccc(O)c(/C=N/NC(=O)CCC(=O)Nc2cccc(C)c2)c1`, the Potency is 10 µM (active).

In the case of `CCCCN(C=O)c1c(CC)nc2ccc(C(=O)Nc3cc(-c4ccccc4)ccc3OC)cn12`, the Potency is 22.4 µM (active).

Take `Nc1ccc(Oc2ccccc2-c2ccccc2)cc1`: the Potency was 2 µM (active). Regarding `CC1(C(=O)NCc2ccccc2Br)CCN1C(=O)Cc1ccc(-c2ccccc2)cc1` (stereo not given), the Potency was 20 µM (active). Take `Cc1cc2nc(-c3nnnn3Cc3ccccc3)c(=O)[nH]c2cc1C`: the activity change, negative = inhibition was -9.85% [at 11.4 µM] (inactive). `COc1cc(/C=C/c2ccc3cccc(O)c3n2)cc(OC)c1OC`: the Potency result is “inactive”. With `Cc1ccn2c(Nc3ccccc3C)c(-c3ccccn3)nc2c1`, the Potency was 5.01 µM (active). On the same count and under the same terms, the same measure for `Cc1cc(C2=NNC(=NC3CC3)SC2)c(C)n1-c1ccccc1F`: 0.631 µM (active).

On to `O=C(N/N=C\c1c(O)ccc2ccccc12)c1cncc(Br)c1`, for which the Potency is 0.282 µM (active). Consider `O=C(CC1NCCc2ccccc21)Nc1ccc(Cl)cc1` (stereo not given), for which the activity change, negative = inhibition is 5.88% [at 11.4 µM] (inactive).

Take `CN1CCN(CCNC(=O)c2ccc3nc(-c4ccc(F)cc4)c(-c4ccc(F)cc4)nc3c2)CC1`: the Potency result is “inactive”. Still for that read-out and setting: the figure for `CCn1c(C)cc(C(=O)COC(=O)c2ccccc2[N+](=O)[O-])c1C` is 22.4 µM (active); for `COc1ccc(-c2cnc3c(NC=O)cc(-c4ccccc4OC)cn23)cc1OC` it is “inactive”.

For the molecule `NC(=O)c1cccc(-c2ccnc3c2CC(C(=O)Nc2cccc(C(F)(F)F)c2)O3)c1` (stereo not given), the Potency is 3.98 µM (active). As for `O=C(Nc1ccc(NC(=O)c2ccc(Cl)cc2Cl)cc1)c1cccs1`, the Potency entry is “inactive”. Still for that read-out and setting: the same measure for `COc1cccc(CN(C)C(=O)c2ccc(OCC(=O)Nc3cccc(C(F)(F)F)c3)c(OC)c2)c1`: 7.08 µM (active); for `COc1ccccc1C(=O)NNC(=S)NC(=O)c1ccco1`: 7.94 µM (active); for `Cc1cc(C)c2nc(N3CCCC(C(=O)N4CCN(c5ncccn5)CC4)C3)sc2c1` (stereo not given): 3.55 µM (active). On the same count and under the same terms, the same measure for `Cn1nnnc1Sc1ncnc2scc(-c3ccc[nH]3)c12`: 20 µM (active); for `COc1ccccc1-c1ccc2c(c1)C(C)(Cc1cccc(F)c1)C(=O)N2` (stereo not given): 28.2 µM (active). In the case of `Oc1ccc(C2CNCc3sccc32)cc1O` (stereo not given), the Potency entry is “inactive”. As to `Cc1nc(SC2CC(=O)N(c3ccccc3)C2=O)n[nH]1` (stereo not given), the Potency result is “inactive”. Consider `CCC1(c2ccccc2)ON(c2c(Br)cccc2Br)C1=O` (stereo not given), for which the Potency was 17.8 µM (active). Regarding `Cc1ccc(C)n1-c1ccc(C(=O)N2CCC(C(N)=O)CC2)cc1`, the activity change, negative = inhibition is 4.95% [at 11.4 µM] (inactive). As to `COC(=O)[C@H]1C[C@H](OC(=O)NC2CC2)[C@@]2(O)CN(S(=O)(=O)c3ccc(C)cc3)CC2[C@H]1C(=O)OC` (stereo not given in full), the activity change, negative = inhibition was 4.52% [at 11.4 µM] (inactive). As to `CCc1cc[n+](C2=C([O-])c3ccccc3C(=O)/C2=N\S(=O)(=O)c2cccs2)cc1`, the Potency is 20 µM (active). The same measure, in the same setting: the entry for `NC(Cc1ccc(Cl)cc1)c1csc(Nc2nccc(C(F)(F)F)n2)n1` (stereo not given) is “inactive”; for `O=C(CN1CC(c2ccccc2)CC1=O)N/N=C/c1cc(Br)ccc1O` (stereo not given) it is 10 µM (active); for `O=C(CP(=O)(c1ccccc1)c1ccccc1)N/N=C/c1cc(Br)cc(Br)c1O` it is 1.78 µM (active). As to `N#C/C(=C\C=C\c1ccccc1[N+](=O)[O-])C(=O)NCc1ccccc1`, the Potency is 3.16 µM (active). For the molecule `OC(c1ccccc1)(c1nc(-c2ccc3ccccc3c2)cs1)C(F)(F)F` (stereo not given), the activity change, negative = inhibition was 26.4% [at 11.4 µM] (inactive). `O=C(/C=C\c1ccccc1)NCC(=O)N/N=C/c1ccc(O)cc1O`: the Potency was 25.1 µM (active). `CCCCC(=O)NC(c1ccccc1OC)c1ccc2cccnc2c1O` (stereo not given): the Potency is 2.82 µM (active). In the case of `O=C(CSc1n[nH]c(-c2ccccn2)n1)Nc1ccc(Cl)cc1`, the Potency was 0.794 µM (active).

In the case of `O=C(/C=C\c1ccco1)Nc1nc(-c2ccc3ccccc3c2)cs1`, the Potency is 3.16 µM (active). On the same count and under the same terms, the figure for `CCN(CC)CCNc1ccc(CO)c2sc3ccccc3c(=O)c12` is 17.8 µM (active). Consider `O=C(N/N=C/c1cc(Br)cc(Br)c1O)c1ccncc1`, for which the Potency was 3.98 µM (active). The same measure, in the same setting: the same measure for `CCCC(=O)NC(c1ccc(OC)c(OC)c1)c1cc(Cl)c2cccnc2c1O` (stereo not given): 4.47 µM (active). Same read-out and setting: the same measure for `O=C(C1CCC(CNS(=O)(=O)c2cccc3nsnc23)CC1)N1CC=C(c2ccccc2)CC1` (stereo not given): 3.16 µM (active).

Regarding `O=C(CCCN1C(=O)/C(=C/c2ccccc2Cl)SC1=S)NNC(=O)c1ccc(Cl)cc1`, the Potency was 3.98 µM (active).

Consider `COc1ccc(CC(=O)Nc2nc(-c3ccc(OC)c(OC)c3)cs2)cc1OC`, for which the Potency was 3.55 µM (active).

For `O=C(NCc1ccco1)c1ccc(-c2cccc(Cl)c2)o1`, the Potency entry was “inactive”. For `O=C(c1ccc2c(c1)OCO2)N(Cc1cccs1)C1(C(=O)NC2CCCCC2)CCCCC1`, the Potency was 28.2 µM (active). Regarding `O=C(O)COc1ccc2oc3ccccc3c2c1`, the activity change, negative = inhibition was -24.7% [at 11.4 µM] (inactive). As for `CC1(S(=O)(=O)O)CC(=O)c2ccccc2C1=O` (stereo not given), the Potency is 28.2 µM (active). Still for that read-out and setting: the entry for `Oc1cccc(C(O)CNCc2ccc(-c3ccccc3)cc2)c1` (stereo not given) is “inactive”; for `c1cnc2c(c1)ccc1cccnc12` it is 3.55 µM (active). Consider `CCN(CC)S(=O)(=O)c1ccc(N/N=C/c2ccc(O)cc2O)nc1`, for which the Potency is 1.26 µM (active). In the case of `O=C(C1CCCCC1)N1CCN(c2ccnc3cc(Cl)ccc23)CC1`, the Potency was 5.01 µM (active). Still for that read-out and setting: the same measure for `C=CCc1cccc(/C=N/NC(=O)CCC(=O)Nc2ccc(F)cc2)c1O`: 3.98 µM (active); for `Cc1sc2nc(CN3CCCC3)nc(N3CCC(C(N)=O)CC3)c2c1C`: “inactive”; for `CN1CCC(N(C)C(=O)c2ccc(Cl)c(S(=O)(=O)N3CCc4ccccc43)c2)CC1`: “inactive”.
